Assay outcomes from PubChem.
INS promoter inh: inhibitors of insulin promoter-driven GFP, primary screen, imaging, TRM-6 cells (human fetal islet line), eGFP reporter, cell count. reporter expression induced with tamoxifen. inhibition, % at 2 µM. actives 0.9% (n = 130,000). AID 1273, 2008;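 active = inhibition above the mean plus 3 SD, with well images judged a real hit on visual review, cut at about 60% in these data, passing the limit was not always enough; inconclusive = inhibition over the cutoff but images rejected on review; inactive = inhibition not above the cutoff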
WT yeast gro inh: growth inhibition of WT strain, primary screen, mitochondrial fusion inhibitor project, WT and mutant strains, chemical genetic | mitochondrial fusion phenotypic screen | inhibition, % at 10 µM | actives 2.1% (n = 190,000) | AID 1362, 2008; in the data active = inhibition above about 58%; tested in S. cerevisiae
Insulin prom up: insulin promoter activators in MIN6 cells, imaging, high-content screening, mouse beta cells. MIN6 insulin promoter-GFP reporter; hits give high values. z-score at 5 µM. actives 0.3% (n = 190,000). AID 1625, 2009;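 active = z-score above 3 at 5 µM with at least 500 cells counted in the well; inconclusive = wells under 500 cells, flagged as cytotoxic or low count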
Cl transport mod: KCC2 cotransporter modulators, thallium flux, primary screen, cell-based, HEK293 KCC2, FluoZin-2 fluorescence, MLSMR. Solute carrier family 12 member 5 (Homo sapiens), Q9H2X9. KCC2 cells, thallium flux FluoZin-2 fluorescence. B-score of Tl+ flux slope (higher = more flux/activation; lower = inhibition) at 10 µM. actives 2.2% (n = 190,000);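 active = thallium flux slope and its plate-corrected score both differing from the plate sample mean at a set confidence after two filtering rounds, in either direction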;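 note: slope of fluorescence scaled to starting intensity during 10 to 20 s after thallium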
Target sequence (Q9H2X9 whole entry, looked up): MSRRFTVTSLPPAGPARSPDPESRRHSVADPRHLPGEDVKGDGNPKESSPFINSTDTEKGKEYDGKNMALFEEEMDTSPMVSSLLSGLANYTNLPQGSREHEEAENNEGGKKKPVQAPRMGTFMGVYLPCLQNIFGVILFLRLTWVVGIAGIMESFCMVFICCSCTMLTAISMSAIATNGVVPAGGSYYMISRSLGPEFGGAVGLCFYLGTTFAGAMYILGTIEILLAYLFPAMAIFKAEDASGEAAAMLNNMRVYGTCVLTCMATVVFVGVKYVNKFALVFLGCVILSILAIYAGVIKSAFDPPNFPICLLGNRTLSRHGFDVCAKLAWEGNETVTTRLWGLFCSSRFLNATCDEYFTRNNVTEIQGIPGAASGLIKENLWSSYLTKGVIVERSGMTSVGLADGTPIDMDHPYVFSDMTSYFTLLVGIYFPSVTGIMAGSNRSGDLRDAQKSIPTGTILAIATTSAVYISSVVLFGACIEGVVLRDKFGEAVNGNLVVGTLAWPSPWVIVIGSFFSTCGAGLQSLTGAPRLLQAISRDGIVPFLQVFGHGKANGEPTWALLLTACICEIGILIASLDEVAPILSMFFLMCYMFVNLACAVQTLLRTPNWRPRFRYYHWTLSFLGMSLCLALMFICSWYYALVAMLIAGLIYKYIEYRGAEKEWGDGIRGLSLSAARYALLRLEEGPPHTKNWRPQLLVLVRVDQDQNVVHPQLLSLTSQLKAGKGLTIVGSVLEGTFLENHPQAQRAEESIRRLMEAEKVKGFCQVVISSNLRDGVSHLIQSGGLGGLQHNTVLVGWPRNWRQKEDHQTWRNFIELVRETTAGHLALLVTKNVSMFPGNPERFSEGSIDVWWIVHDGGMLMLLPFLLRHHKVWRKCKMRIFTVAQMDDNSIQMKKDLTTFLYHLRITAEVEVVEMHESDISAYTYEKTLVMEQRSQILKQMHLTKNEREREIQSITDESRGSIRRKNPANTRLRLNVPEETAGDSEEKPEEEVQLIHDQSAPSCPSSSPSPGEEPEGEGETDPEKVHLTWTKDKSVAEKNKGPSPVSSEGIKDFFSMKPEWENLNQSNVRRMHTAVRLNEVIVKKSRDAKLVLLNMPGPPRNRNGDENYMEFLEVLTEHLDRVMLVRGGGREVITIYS
Lmaj promast: Leishmania major promastigote growth inhibition, primary screen | inhibition, % at 10 µM | AID 1063, 2008 | Leishmania major promastigotes, resazurin fluorescence viability | actives 9% (n = 200,000); in the data active = inhibition above about 50%;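 note: promastigotes grown with compound for 44 hours at 28 °C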
ROMK mod: ROMK potassium channel modulators, primary screen, cell-based, thallium flux, MLSMR library | actives 2% (n = 130,000) | Tet-inducible ROMK, thallium flux fluorescence; actives lie on both sides | ATP-sensitive inward rectifier potassium channel 1 (Homo sapiens), P48048 | B-score at 10 µM;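 active = signal ratio slope over the read window, or its plate-corrected B-score, at least 3 SD from the plate mean, either direction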;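 note: B-score of the F/F0 ratio slope over 7 to 12 s after thallium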
KCC2 sec1: KCC2 modulators in sodium-free buffer, confirmation, cell-based, HEK293 KCC2, thallium flux, secondary assay | shares compounds with Cl transport mod | FluoZin2 fluorescence; hits give high values | normalised thallium flux (F/F0 slope) at 10 µM | actives 15% (n = 3,700);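 active = thallium flux slope above the same plate's solvent-only control mean plus 3 SD; inconclusive = the two replicate wells disagree; inactive = no significant difference from solvent-only control wells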
KCC2 bumet counter: thallium flux persisting under bumetanide in KCC2 cells, confirmation, counter-screen for KCC2 modulator project, cell-based, HEK293 KCC2, FluoZin2, secondary assay 3 | shares compounds with Cl transport mod | HEK293-KCC2 + bumetanide/ouabain; hits give high values | actives 49% (n = 3,700) | AID 1714, 2009 | normalized thallium flux at 10 µM;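 active = thallium entry rate above the same plate's blocked-transporter control wells by more than 3 SD; inconclusive = the two repeat wells disagree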;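 note: raw slope of fluorescence over initial fluorescence between 10 and 20 s after thallium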
KCC2 sec2: KCC2 modulators without ouabain present, confirmation, cell-based, HEK293 KCC2, thallium flux, FluoZin2, secondary assay 2 | normalized thallium flux at 10 µM | actives 23% (n = 3,700) | thallium flux FluoZin2 fluorescence; actives lie on both sides; F/F0 rise rate, 10–20 s post-thallium | shares compounds with Cl transport mod | AID 1715, 2009;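 active = thallium flux slope more than 3 SD above or below the plate's solvent-only control mean, mostly below; inconclusive = the two repeat wells disagreed; inactive = no significant shift from solvent-only controls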
HEK293 Tl flux: thallium flux modulation in parental HEK cells, confirmation, counter-screen for KCC2 modulator project, cell-based, counterscreen 1. HEK293 parental cells, thallium flux FluoZin2, ouabain; baseline-ratio fluorescence slope, 10–20 s after thallium. shares compounds with Cl transport mod. thallium flux rate (normalised fluorescence) at 10 µM. actives 46% (n = 3,700);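 active = thallium flux rate significantly above the same plate's solvent-only control wells, beyond their mean plus 3 SD; inconclusive = the two replicate wells gave conflicting results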
KCC2 ouabain: KCC2 inhibitors and activators, ouabain retest, confirmation, HEK-KCC2 cells; shares compounds with Cl transport mod; HEK293-KCC2, thallium flux FluoZin2 fluorescence; bidirectional: low = inhibitor, high = activator; raw Tl+ flux slope (below DMSO = inhibition, above = activation) at 10 µM; actives 48% (n = 3,700); AID 1717, 2009;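 active = thallium flux slope beyond 3 SD from same-plate DMSO control mean in most replicates, usually higher, sometimes lower; inconclusive = repeat tests gave conflicting results; inactive = no significant difference from controls in most replicates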;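 note: slope of initial-normalized fluorescence between seconds 10 and 20 after thallium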
HEK counter2: native HEK Tl+ uptake effects, second counter-screen – HEK cells, counterscreen 2, counter-screen for KCC2 modulator project, confirmation. shares compounds with Cl transport mod. HEK293 parental, thallium flux FluoZin-2 fluorescence slope. thallium flux slope at 10 µM. actives 33% (n = 3,700). AID 1718, 2009;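 active = thallium flux slope above the same plate's solvent-control mean plus 3 SD in both duplicate wells; inconclusive = duplicate wells that disagreed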;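 note: run without ouabain in cells lacking the KCC2 cotransporter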
A number is an active result; 0 = inactive; ? = inconclusive; - = not tested or not shown. A selection: hits, their analogues and other compounds. The true share with any hit is near 12%.

SMILES	INS promoter inh	WT yeast gro inh	Insulin prom up	Cl transport mod	Lmaj promast	ROMK mod	KCC2 sec1	KCC2 bumet counter	KCC2 sec2	HEK293 Tl flux	KCC2 ouabain	HEK counter2
Cc1nc(N2CCN(Cc3ccccc3)CC2)c(C#N)c2c1COC(C)(C)C2	0	0	-	-3.4	0	0	0	0	0.021	?	0.011	0
COC(=O)c1[nH]c2ccc(Br)cc2c1NC(=O)CN1CCCCC1CCO (stereo not given)	0	0	0	0	0	-	-	-	-	-	-	-
CO/N=C/NC(=O)N1OC[C@@H]2COc3ccc4ccccc4c3[C@@H]21	0	0	0	0	0	0	-	-	-	-	-	-
Cc1ccc(C)c(N=Nc2ccc(O)c3ncccc23)c1	0	0	0	13	100	-	?	0.012	0	0.01	0.032	?
S=c1[nH]nc(-c2cccnc2)n1/N=C/c1ccc(Br)s1	0	0	-	23	0	0	0	0.055	0	0.011	0	0.012
Cc1ccsc1C(=O)OCC(=O)Nc1c(Cl)cccc1C(F)(F)F	0	0	0	0	0	0	-	-	-	-	-	-
COc1ccc(S(=O)(=O)NCc2ccc(C(=O)N3CCN(c4ccccn4)CC3)cc2)cc1	-	0	0	-	0	0	-	-	-	-	-	-
CC(C)CCn1c(COc2ccccc2)n[nH]c1=S	-	0	0	6.2	0	0	0	0.03	0	0.014	0	0.011
CCc1ccc(Nc2nnc(SCC(=O)NCCN3C(=O)CSC3=O)s2)cc1	-	0	0	-3.67	0	0	0	0	0	0	?	0
Cc1ccc(-c2n[nH]c(=S)n2/N=C/c2sccc2C)cc1	-	-	0	19	-	-	0	0.021	0	0.015	0.025	0.017
Cc1nc(NC(=O)c2ccco2)sc1C(=O)Nc1ccc(Br)cc1	0	0	0	-5.26	0	-	0	0	?	0	0	0
COc1ccc2cc(/C=N/O)c(Cl)nc2c1	0	0	0	0	0	0	-	-	-	-	-	-
CCCCOc1ccc(C(O)C(CN2CCOCC2)c2ccccc2)cc1 (stereo not given)	-	-	0	0	-	0	-	-	-	-	-	-
COc1ccc(-c2nc(NC3=NCCCCC3)sc2C)cc1	-	0	0	0	0	0	-	-	-	-	-	-
CC(=O)N1CCc2cc(S(=O)(=O)NC(CC(C)C)C(=O)Nc3cc(C(=O)O)ccc3C)ccc21 (stereo not given)	-	0	0	0	0	-	-	-	-	-	-	-
Cc1cccc(C)c1Nc1nnc(SCC(=O)NC(=O)c2cccn2C)s1	0	0	0	-4.7	0	0	0	0	0	0.0047	0.0139	0
COc1ccc(C(=O)N/C(=C/c2cccnc2)C(=O)N2CCOCC2)cc1OC	-	-	0	0	-	-	-	-	-	-	-	-
COC(=O)c1sccc1NC(=O)CSc1ccccc1NS(=O)(=O)c1ccc(Br)cc1	-	0	0	3.5	0	-	0	0.013	0	0.016	0	0.013
C=CCNC(=O)NC(=O)COn1nnc2ccc(S(=O)(=O)N(C)C)cc21	0	0	0	0	0	-	-	-	-	-	-	-
c1ccc(OCc2nn3c(Cn4nnc5ccccc54)nnc3s2)cc1	-	0	0	-2.56	0	0	0	0	0	0	0.0152	0
S=C(NCc1ccco1)Nc1ccc(Cl)c(Cl)c1	0	0	0	0	0	-	-	-	-	-	-	-
Cc1c(NC(=O)OCCNC(=O)COc2ccc(Cl)cc2Cl)sc(=S)n1C	0	0	0	0	0	-	-	-	-	-	-	-
Cc1ccc(SCCNC(=O)c2ccccc2)cc1	0	0	0	0	0	-	-	-	-	-	-	-
O=C(NNC(=O)c1ccc(Oc2cc(Cl)cc(Cl)c2)o1)c1ccccc1	-	-	0	28	-	-	0.014	0.051	0	0.02	0.036	0.012
NC(=S)NCc1cccnc1	-	0	0	4.8	0	-	0	0	0	0	0	0
SMILES	INS promoter inh	WT yeast gro inh	Insulin prom up	Cl transport mod	Lmaj promast	ROMK mod	KCC2 sec1	KCC2 bumet counter	KCC2 sec2	HEK293 Tl flux	KCC2 ouabain	HEK counter2
c1cc2c(cc1-c1csc(NNC3=NCCCCC3)n1)OCCO2	0	0	0	3.6	0	-	0	0	0	0	0	0
CN(C)S(=O)(=O)c1ccc(NC(=S)NC(=O)Cc2ccccc2)cc1	0	0	0	0	0	0	-	-	-	-	-	-
CS(=O)(=O)N(CC(=O)NC1CC1)C1CCCCC1	0	0	0	0	0	0	-	-	-	-	-	-
Cc1ccc2c(CN3CCN(S(=O)(=O)c4ccc5c(c4)OCCO5)CC3)cc(=O)oc2c1C	-	0	0	0	0	-	-	-	-	-	-	-
NS(=O)(=O)c1ccc(NC(=O)NC2CCCCC2)cc1	0	0	0	3.2	0	-	0	0	0	0	0	0
CN(C(=O)CSc1ncnc2sc(-c3ccccc3)cc12)C1CCS(=O)(=O)C1 (stereo not given)	-	0	-	138	0	0	0	0.107	0.108	0.115	0.102	0.114
Cn1c(=N)n(CC(O)c2ccco2)c2ccccc21 (stereo not given)	0	0	0	-	0	0	-	-	-	-	-	-
CN(C)S(=O)(=O)c1ccc(Cl)c(NC(=O)CN2CCN(Cc3ccc4c(c3)OCO4)CC2)c1	-	-	0	0	-	-	-	-	-	-	-	-
O=c1c2ccc(Cl)cc2[nH]c(=S)n1CCCN1CCOCC1	0	0	0	6.46	0	0	?	0.0363	0	0.0146	0.0344	0.0112
O=C(c1cccnc1)N1CCc2ccccc2C1	0	0	0	0	0	-	-	-	-	-	-	-
Cc1ccc(-n2ncc3c(=O)n(CC#N)cnc32)cc1C	0	0	0	0	0	-	-	-	-	-	-	-
N#Cc1cn(-c2ccccc2)nc1-c1ccco1	0	0	0	0	0	-	-	-	-	-	-	-
COc1ccc(/C=C/C(=O)OC(C)CN2CCOCC2)cc1 (stereo not given)	0	0	0	0	0	0	-	-	-	-	-	-
